Measured values reported in the supplement of paper PMC11417369.
In all, about 25,000 sequences were measured (“ln(normalized median fluorescence intensity)”: median about 6.7, highest 2% from about 10 on). What follows is part of a selection rich in the highest values, with near analogues and random picks from the rest.

System: PfHDP1 homeodomain (GST-tagged)
Assay: gcPBM binding intensity (ln(normalized median fluorescence intensity)); higher = stronger DNA binding
Method in brief: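 Plasmodium falciparum DNA-binding domains carrying a GST tag were expressed in E. coli and applied for 1 h, at about 25 μg on average, to an Agilent 4 × 180k array. The array held primer-extended double-stranded 36-bp intergenic genomic probes together with negative controls, and binding took place in 1× PBS with 1% milk, 0.2 mg/ml BSA, 0.5% salmon testes DNA and 0.03% Triton X-100. An Alexa488 anti-GST antibody detected bound protein, and the array was scanned at 488 nm. Binding intensity is taken as the highest Masliner-normalised natural-log median intensity across replicate spots of either probe orientation.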

Point of comparison: “AATATATTTGTGTATGTGCGCAGTGTGTAATTTATT [GTGCAC_site9765]”, “gcPBM binding intensity (ln)” value 7.92. Against it:
- TTATTTAAATATTGATGTACTCTCCTTATTATAATA [XGTACX_site1240] — lower, 6.76
- TCCTTTCAACCATATATAATGACATGTACTCAAAAA [GTGCAC_negctrl_site417] — lower, 6.77
- ATATATTTTTAATATGCACACAAGAATACATTCACA [CACACA_site914] — higher, 9.51
- AACGATATCTGTACTACACACATTATGTCATCCTAT [CACACA_site5374] — lower, 6.81
- GTTATATTTTTTTATACACACTGGAATATATAAATA [CACACA_site4282] — lower, 6.76
- ATATTATATATATAGGTGCGAGTATTTTATAAATAT [GTGCAC_site9889] — lower, 6.93
- TTCCAAAAAATTATTACACACATATGAGCACATATA [CACACA_site4543] — higher, 9.16
- AGAAAGAAGATATATACACACAAAAAAAGATATATA [CACACA_site6779] — lower, 6.75
- ATATATATATATATGTGTACACAAAAAATATTATAT [XGTACX_site5741] — higher, 9.26
- TTCCAAAAAGTTATTACACACATATGTGCACATATA [CACACA_site6465] — higher, 11.2
- ATATTATATATATGTGCACACAAAAGATATATATAT [CACACA_site2125] — higher, 10.5
- ATTCTATATATGTGCACACAAAAGATATATATATAT [CACACA_site2124] — higher, 11.4
- ATTATATATATGTGCACACAAAAGATATATATATAT [CACACA_site5205] — higher, 11.1
- TATATATATATGTGTACACAAAAAATATTATATTAT [CACACA_site5505] — higher, 8.81
- TTCCAAAAAATTATTACACACATATGGGCACATATA [CACACA_site679] — lower, 6.54
- AAAAAAAAAAGACACACACACAAAAAAAGATATATA [CACACA_site6645] — lower, 6.58
- TATATAAAGATATATACACACAAAAAAAAAAAAAAA [CACACA_site6778] — lower, 6.32
- TTATATGTATATATAGTGCAGAACAAAAGATTATAT [GTGCAC_site9599] — lower, 7.69
- TATAAACCCACCTACACACACAACGTAAATGCATTG [CACACA_site2238] — lower, 6.96
- TTCTTTTCAGAAGGAAAGAATTATAACATATCATAA [XGTACX_negctrl_site548] — lower, 6.13
- AATAATTTGGTCTTATCAAAAATTAAAAATAAATAA [XGTACX_negctrl_site430] — lower, 6.05
- TTTCCCTACCAAAAATGTACTTATAAGCGTTTTTAT [XGTACX_site739] — lower, 6.5
- TTTTATTTAACTCATAATTTTTTAAAAAACAATTAT [XGTACX_negctrl_site19] — lower, 6.37
- ATAAAGATATGACACACACACATATTATAGATATAT [CACACA_site7434] — lower, 6.69
- TATATATATATGTGCACACATAAAGATATTATTTTT [CACACA_site3733] — higher, 10.1
- TATATATATATATGTGCACACATAAAGATATTATTT [CACACA_site3734] — higher, 10.6
- AATGTATTCTCTCATGCACACTTTCTTTAAGGGACC [CACACA_site5245] — higher, 8.87
- GTTCATCACATATACACATGCATATTCTAATATGTA [TGCATGCA_site809] — lower, 7.25
- TTTCTTCTGCATTATGCACACTATAATTCGTTAAAA [CACACA_site5568] — higher, 10.5
- TTCGTTCTTTTATGCACACTCAACATATAAATTAAA [CACACA_site1209] — higher, 10.1
- TTTTTCTTCTGCATTATGCACACTATAATTCGTTAA [CACACA_site2837] — higher, 10.2
- ATTTATATATCGCCCACACACATGTGATTATTTATA [CACACA_site6905] — lower, 7
- TTATATTTTAAGAAATGTACATGATATAATTATCAA [XGTACX_site8693] — lower, 6.39
- AATATATATGGACATGCATGGACATAATAATCTATT [TGCATGCA_site838] — lower, 6.47
- CATATAAAAATGTGCACACACACACCCATATATATT [CACACA_site1526] — higher, 10.5
- AATATAAATAAAAACACACACACACCGATATATATA [CACACA_site5283] — lower, 7.05
- AAAAAAAAAAAACACACACACACACCCATATATAAA [CACACA_site1170] — lower, 6.79
- TGGGCACCCATATACACACACAAATACAATGATAAA [CACACA_site4762] — lower, 6.48
- AAAATACATAAACACACACACACACCGATATATATA [CACACA_site9186] — lower, 7.14
- AATAAATATATATACACACCCATATATATATATATA [CACACA_site2595] — higher, 9.48
- AAAAAAATGAAACACACACACACATATATATATATA [CACACA_site1043] — higher, 9.32
- GGTGCACCCATATACACACACAAATACAATGATAAA [CACACA_site1132] — higher, 10.2
- ATATATGAAAATATATGTACACAACATATAAAATAG [XGTACX_site5132] — lower, 6.63
